Test results: the supplement of paper PMC10849652
Targets with a hit are over-represented here; the source holds about 8,800 in all. About 0.5% of all pairs of compound and target were hits. A number with no mark means an inactive call.

Columns and labels:
Assay in all cases: log2 fold change, soluble protein after heating vs DMSO (PISA); higher = thermal stabilisation; K562 lysate, 10 uM; active = over 0.2 and 3.5 SD of the protein, either way, in both replicates (recomputed)
[1] = compound: CS(=O)(=O)CCNCc1ccc(-c2ccc3ncnc(Nc4ccc(OCc5cccc(F)c5)c(Cl)c4)c3c2)o1 [lapatinib]
Summary of the method: (§1)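 To prepare the extract, K562 pellets were dounce-homogenised in PBS pH 7.4 with 1 mM MgCl2, giving crude material at 1 mg/mL protein. This was treated with 10 μM compound for 30 min, then heated in aliquots for 3 min over 48°C-58°C before pooling and addition of NP-40 to 0.5% at 4°C. Centrifugation at 21,000xg for 90 min left soluble protein in the supernatant, which TMTpro 16plex LC-MS/MS quantified with equalised channel sums. Results are log-two fold changes in thermal stability compared with solvent controls, from duplicates.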

[2] = compound: C[C@@H](Oc1cc(-c2cnn(C3CCNCC3)c2)cnc1N)c1c(Cl)ccc(F)c1Cl [crizotinib]
Summary of the method: as §1

[3] = compound: C[C@H](C1=CC=C(C=C1)C(=O)NC2=C3C=CNC3=NC=C2)N
Summary of the method: as §1

[4] = compound: C[C@H](Nc1ncnc2nc[nH]c12)c1cc2cccc(Cl)c2c(=O)n1-c1ccccc1 [duvelisib]
Summary of the method: as §1

[5] = compound: Cc1cc(Nc2cc(CN3CCOCC3)c3nc(C)c(Cc4ccc(Cl)cc4F)n3n2)n[nH]1 [gandotinib]
Summary of the method: as §1

[6] = compound: Cc1cc(Nc2cc(N3CCN(C)CC3)nc(Sc3ccc(NC(=O)C4CC4)cc3)n2)n[nH]1 [tozasertib]
Summary of the method: as §1

[7] = compound: Cc1ccc(-n2nc(C(C)(C)C)cc2NC(=O)Nc2ccc(OCCN3CCOCC3)c3ccccc23)cc1 [doramapimod]
Summary of the method: as §1

[8] = compound: Cc1cccc(CC(=O)N2CCc3c2ccc(-c2cn(C)c4ncnc(N)c24)c3F)n1
Summary of the method: as §1

[9] = compound: CS(=O)(=O)N1CCN(Cc2cc3nc(-c4cccc5[nH]ncc45)nc(N4CCOCC4)c3s2)CC1 [pictilisib]
Summary of the method: as §1

[10] = compound: Cc1ccc(NC(=O)c2ccc(CN3CC[C@H](N(C)C)C3)c(C(F)(F)F)c2)cc1Nc1nccc(-c2cncnc2)n1 [bafetinib]
Summary of the method: as §1

Sequence of UniProt Q9HCK4 (Q9HCK4 whole entry, looked up): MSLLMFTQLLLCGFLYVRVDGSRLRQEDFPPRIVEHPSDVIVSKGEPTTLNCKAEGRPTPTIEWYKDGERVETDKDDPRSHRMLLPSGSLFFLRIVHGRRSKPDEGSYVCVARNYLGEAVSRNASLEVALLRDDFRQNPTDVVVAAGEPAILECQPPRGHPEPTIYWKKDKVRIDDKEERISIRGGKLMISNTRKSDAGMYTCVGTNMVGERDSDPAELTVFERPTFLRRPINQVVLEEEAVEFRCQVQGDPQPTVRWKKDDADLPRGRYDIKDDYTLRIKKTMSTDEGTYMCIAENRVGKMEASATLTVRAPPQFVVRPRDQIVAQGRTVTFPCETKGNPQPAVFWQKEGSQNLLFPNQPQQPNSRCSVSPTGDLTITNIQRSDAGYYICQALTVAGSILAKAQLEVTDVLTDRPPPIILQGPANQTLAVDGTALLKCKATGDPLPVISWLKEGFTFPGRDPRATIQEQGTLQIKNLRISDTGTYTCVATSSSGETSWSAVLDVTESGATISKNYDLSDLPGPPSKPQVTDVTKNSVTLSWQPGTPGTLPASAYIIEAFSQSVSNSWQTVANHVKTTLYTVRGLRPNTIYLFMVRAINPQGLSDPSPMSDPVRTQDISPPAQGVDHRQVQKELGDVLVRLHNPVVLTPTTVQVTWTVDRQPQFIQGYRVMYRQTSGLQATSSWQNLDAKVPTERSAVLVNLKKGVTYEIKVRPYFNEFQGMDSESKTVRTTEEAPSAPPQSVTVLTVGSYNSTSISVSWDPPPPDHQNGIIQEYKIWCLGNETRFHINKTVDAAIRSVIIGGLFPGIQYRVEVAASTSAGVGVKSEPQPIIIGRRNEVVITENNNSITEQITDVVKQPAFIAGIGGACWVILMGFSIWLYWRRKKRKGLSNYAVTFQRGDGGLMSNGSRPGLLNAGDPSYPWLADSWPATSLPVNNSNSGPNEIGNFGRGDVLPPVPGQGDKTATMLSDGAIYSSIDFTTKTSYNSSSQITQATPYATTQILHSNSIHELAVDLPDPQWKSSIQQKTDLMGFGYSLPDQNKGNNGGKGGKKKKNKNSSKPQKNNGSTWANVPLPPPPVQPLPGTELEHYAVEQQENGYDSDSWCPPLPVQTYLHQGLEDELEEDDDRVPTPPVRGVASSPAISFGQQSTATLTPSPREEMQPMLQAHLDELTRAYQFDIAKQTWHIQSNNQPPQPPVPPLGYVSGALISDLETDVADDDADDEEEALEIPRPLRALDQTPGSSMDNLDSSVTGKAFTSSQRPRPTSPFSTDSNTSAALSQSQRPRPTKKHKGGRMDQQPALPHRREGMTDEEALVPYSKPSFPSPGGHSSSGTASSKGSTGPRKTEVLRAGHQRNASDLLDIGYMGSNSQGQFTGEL
Sequence of UniProt Q96K19 (Q96K19 whole entry, looked up): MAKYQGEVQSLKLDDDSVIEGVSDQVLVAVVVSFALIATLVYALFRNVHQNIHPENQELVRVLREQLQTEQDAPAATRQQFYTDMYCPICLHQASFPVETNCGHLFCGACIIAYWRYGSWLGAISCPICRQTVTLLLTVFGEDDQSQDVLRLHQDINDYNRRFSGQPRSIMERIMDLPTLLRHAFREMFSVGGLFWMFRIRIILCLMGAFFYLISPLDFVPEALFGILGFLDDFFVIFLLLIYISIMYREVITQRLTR
Sequence of UniProt Q92698 (Q92698 whole entry, looked up): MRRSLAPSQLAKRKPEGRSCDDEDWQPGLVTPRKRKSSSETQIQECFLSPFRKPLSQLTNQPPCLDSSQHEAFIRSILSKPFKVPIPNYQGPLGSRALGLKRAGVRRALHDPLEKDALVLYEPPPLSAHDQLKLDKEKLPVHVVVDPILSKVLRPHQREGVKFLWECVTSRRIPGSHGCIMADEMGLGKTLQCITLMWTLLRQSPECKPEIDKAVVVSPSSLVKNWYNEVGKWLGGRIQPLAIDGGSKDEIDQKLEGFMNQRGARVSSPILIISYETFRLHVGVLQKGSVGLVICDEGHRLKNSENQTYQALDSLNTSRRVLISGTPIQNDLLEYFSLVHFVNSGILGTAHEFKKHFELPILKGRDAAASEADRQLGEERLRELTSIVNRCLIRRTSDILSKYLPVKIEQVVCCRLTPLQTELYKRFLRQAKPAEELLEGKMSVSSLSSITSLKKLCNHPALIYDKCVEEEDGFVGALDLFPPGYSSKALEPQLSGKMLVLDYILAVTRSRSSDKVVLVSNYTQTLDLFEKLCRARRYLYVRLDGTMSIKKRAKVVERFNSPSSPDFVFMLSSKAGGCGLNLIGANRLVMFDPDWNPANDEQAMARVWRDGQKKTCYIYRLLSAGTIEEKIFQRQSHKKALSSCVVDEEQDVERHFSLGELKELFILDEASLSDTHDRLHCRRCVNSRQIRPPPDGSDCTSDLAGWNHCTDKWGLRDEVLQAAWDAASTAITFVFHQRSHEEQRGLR
Sequence of UniProt Q86VV8 (Q86VV8 whole entry, looked up): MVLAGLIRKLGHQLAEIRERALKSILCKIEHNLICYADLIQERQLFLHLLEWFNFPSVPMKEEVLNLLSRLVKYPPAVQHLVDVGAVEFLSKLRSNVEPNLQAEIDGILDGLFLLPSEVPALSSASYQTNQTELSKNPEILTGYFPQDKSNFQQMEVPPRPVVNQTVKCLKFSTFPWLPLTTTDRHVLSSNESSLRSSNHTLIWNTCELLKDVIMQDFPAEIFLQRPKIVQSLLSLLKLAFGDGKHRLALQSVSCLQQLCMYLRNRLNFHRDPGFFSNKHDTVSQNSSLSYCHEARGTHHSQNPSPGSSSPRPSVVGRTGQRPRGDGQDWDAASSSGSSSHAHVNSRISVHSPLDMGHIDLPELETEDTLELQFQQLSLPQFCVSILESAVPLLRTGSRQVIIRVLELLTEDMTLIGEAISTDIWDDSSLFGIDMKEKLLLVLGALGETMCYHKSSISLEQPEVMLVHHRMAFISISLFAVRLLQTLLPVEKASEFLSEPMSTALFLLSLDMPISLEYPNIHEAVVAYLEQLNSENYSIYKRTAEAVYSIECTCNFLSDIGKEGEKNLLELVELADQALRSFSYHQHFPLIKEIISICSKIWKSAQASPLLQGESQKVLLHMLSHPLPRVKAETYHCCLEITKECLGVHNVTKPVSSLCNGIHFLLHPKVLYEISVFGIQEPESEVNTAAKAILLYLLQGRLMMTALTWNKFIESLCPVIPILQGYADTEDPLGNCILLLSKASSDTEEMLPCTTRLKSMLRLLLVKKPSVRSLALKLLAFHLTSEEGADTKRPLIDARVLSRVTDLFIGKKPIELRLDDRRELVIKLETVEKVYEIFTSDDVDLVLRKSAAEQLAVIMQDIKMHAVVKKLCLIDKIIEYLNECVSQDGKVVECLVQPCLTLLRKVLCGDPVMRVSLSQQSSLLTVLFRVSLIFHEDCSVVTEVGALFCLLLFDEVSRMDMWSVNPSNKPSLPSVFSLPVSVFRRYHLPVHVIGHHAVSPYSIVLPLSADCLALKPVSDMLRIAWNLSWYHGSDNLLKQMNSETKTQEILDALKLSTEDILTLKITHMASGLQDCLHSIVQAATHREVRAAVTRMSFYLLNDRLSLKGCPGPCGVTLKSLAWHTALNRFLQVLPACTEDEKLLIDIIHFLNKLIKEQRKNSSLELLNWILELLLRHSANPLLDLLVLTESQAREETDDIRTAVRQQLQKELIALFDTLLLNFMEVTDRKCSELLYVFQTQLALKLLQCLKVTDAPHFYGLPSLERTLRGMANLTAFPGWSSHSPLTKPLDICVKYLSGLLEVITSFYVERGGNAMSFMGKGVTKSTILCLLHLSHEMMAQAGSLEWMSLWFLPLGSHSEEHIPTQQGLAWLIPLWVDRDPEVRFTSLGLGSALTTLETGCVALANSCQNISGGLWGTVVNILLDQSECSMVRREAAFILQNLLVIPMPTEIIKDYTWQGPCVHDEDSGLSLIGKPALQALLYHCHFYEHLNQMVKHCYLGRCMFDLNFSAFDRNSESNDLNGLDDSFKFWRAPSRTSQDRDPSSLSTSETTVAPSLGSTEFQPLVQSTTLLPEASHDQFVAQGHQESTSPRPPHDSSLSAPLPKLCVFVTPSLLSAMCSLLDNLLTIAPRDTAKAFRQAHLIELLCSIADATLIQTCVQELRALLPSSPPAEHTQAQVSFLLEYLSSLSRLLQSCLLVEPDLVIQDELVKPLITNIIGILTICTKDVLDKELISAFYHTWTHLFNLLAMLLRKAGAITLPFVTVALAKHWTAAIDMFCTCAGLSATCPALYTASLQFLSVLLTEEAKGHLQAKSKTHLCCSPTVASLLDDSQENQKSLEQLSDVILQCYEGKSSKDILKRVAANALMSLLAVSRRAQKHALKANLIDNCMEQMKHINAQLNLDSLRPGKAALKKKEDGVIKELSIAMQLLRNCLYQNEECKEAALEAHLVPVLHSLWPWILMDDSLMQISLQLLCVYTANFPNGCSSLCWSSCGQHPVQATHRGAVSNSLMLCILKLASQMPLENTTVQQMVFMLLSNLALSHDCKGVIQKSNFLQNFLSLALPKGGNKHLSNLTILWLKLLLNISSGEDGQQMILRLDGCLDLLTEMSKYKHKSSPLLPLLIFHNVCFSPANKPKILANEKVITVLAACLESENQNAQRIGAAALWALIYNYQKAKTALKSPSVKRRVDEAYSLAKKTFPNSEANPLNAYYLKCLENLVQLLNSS
Sequence of UniProt Q8IUH3 (Q8IUH3 whole entry, looked up): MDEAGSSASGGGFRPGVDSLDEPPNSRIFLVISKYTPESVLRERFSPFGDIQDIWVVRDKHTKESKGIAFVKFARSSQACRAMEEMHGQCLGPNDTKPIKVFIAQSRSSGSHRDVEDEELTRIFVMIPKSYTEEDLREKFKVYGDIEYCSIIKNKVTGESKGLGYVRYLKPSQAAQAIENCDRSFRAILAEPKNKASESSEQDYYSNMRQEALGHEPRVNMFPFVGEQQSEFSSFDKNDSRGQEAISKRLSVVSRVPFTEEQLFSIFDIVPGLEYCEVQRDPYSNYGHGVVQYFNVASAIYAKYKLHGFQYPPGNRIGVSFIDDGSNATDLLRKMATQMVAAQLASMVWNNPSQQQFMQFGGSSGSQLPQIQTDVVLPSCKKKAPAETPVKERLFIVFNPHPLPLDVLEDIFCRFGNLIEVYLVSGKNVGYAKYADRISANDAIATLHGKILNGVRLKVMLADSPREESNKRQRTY

Target | log2 fold change [1] | log2 fold change [2] | log2 fold change [3] | log2 fold change [4] | log2 fold change [5] | log2 fold change [6] | log2 fold change [7] | log2 fold change [8] | log2 fold change [9] | log2 fold change [10]
S100A6 (UniProt P06703) | 0.069 | 0.119 | 0.088 | 0 | 0.207 | -0.038 | -0.017 | -0.119 | – | –
ROBO2 isoform 3 (UniProt Q9HCK4) | 0.02 | -0.039 | – | – | – | – | 0.019 | – | – | –
RHBDD1 (UniProt Q8TEB9) | 0.06 | – | 0.036 | – | -0.118 | -0.071 | – | -0.028 | -0.216 | -0.133
RNF170 (UniProt Q96K19) | -0.011 | – | -0.042 | -0.229 | -0.198 | – | – | 1.2 (active) | -0.332 | 0.024
SCNM1 (UniProt Q9BWG6) | 0.006 | 0.057 | 0.022 | 0.057 | 0.015 | -0.039 | -0.017 | -0.157 | – | –
QSER1, A0A3B3IRW6 | -0.04 | -0.072 | – | 0.005 | – | -0.033 | 0 | – | – | –
RTTN (UniProt Q86VV8) | 0.306 | – | -0.053 | 0.067 | -0.289 | -0.07 | – | 0.203 | -0.034 | -0.032
RAD54L (UniProt Q92698) | -0.029 | – | -1.75 (active) | 0.109 | 0.454 | – | – | 0.617 | 0.029 | -0.185
RBM45 (UniProt Q8IUH3) | -0.12 | -0.094 | 0.184 | – | -0.1 | – | 0.014 | 0.077 | – | –
RPS6KA5 (UniProt O75582) | -0.024 | 0.028 | 0.13 | -0.011 | -0.23 | 0.106 | -0.043 | -0.032 | – | –
RFWD3 (UniProt Q6PCD5) | – | -0.066 | 0.036 | 0.041 | 0.004 | -0.037 | 0.036 | 0.107 | -0.12 | -0.04
